High-throughput results: PubChem BioAssay, National Center for Advancing Translational Sciences (NCATS)
An excerpt weighted towards active compounds, which were near 2.4% of everything screened.
D2 ag-1: D2 dopamine receptor (human) agonism; P14416; HEK293 T-REx D2 cells, calcium flux agonist mode; activation, % at 2 µM; 340,000 tested, 0.53% active;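 active = activation over 3 SD above normal in the single-dose calcium agonist read, cut at about 30% in these data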
Target sequence (P14416 whole entry, looked up): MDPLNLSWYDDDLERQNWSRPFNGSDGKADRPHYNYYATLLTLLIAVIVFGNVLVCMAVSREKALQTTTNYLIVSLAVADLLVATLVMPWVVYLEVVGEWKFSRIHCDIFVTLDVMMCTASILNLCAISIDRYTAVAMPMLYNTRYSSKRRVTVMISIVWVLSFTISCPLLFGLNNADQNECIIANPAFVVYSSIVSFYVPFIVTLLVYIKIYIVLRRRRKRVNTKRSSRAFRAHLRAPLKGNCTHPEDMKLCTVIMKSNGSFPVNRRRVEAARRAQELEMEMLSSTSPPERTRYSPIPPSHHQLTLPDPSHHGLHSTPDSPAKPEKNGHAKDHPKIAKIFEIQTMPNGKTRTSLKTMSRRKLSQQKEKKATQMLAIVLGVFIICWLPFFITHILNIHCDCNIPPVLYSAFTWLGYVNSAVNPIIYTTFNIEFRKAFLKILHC
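HEK293 Trex D2 cells, tetracycline-induced, o/n 30 C 5% CO2; no-wash Ca dye, RT 30–90 min; 10-cycle baseline, 23 nl cpd added, kinetic Ca read 180 s; agonist hits = positive Ca response.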
D2 ag-2: activates the human D2 dopamine receptor | 360,000 tested, 0.084% active | P14416 | DiscoveRx PathHunter D2 beta-arrestin, luminescence, 90 min; 100% = 57 uM dopamine signal | activation, % (no concentration beside the values); in the data active = activation above about 40%; inconclusive = between about 15% and that limit
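DiscoveRx PathHunter D2 beta-arrestin cells (2,100/well) attached overnight, then compound-stimulated 90 min at 37 C in HBSS/10 mM HEPES/0.1% Tween-20 buffer; beta-galactosidase complementation read by luminescence after 1 h at ambient temperature. Dopamine 57 uM final (EC100) as control.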
D2 PAM-1: positively modulates the human D2 dopamine receptor allosterically; HEK293 T-REx D2, calcium flux, EC20 dopamine potentiation; potentiation, % at 10 µM; 340,000 tested, 0.34% active; AID 485347;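 active = potentiation over 3 SD above the plate norm, cut at about 30% in these data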
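Tetracycline-induced HEK293 T-REx cells force-coupled to calcium signalling expressed D2; compounds were pin-added after a 10 s baseline, read kinetically 180 s, then an EC20 dopamine challenge followed with a further 180 s calcium read.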
D2 antag: antagonists of human D2 dopamine receptor; P14416; HEK293 TREx D2 cells, calcium flux, dopamine EC80; inhibition, % at 10 µM; 340,000 tested, 2% active; in the data active = inhibition above about 30%; inactive = below that, where a call was filed
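In this primary screen, negative modulation is detected by tracking calcium flux after an EC80 dopamine challenge in inducible HEK293 T-REx D2 cells preexposed to test compound for 180 s.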
D2 PAM-2: potentiates the human D2 dopamine receptor allosterically. potentiation, % (concentration not given with the values). 360,000 tested, 0.23% active. DiscoveRx D2 beta-arrestin cells, luminescence, 90 min; 100% = 57 uM dopamine signal. P14416. AID 624464; in the data active = potentiation above about 50%; inconclusive = mostly about 30% to 49%
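D2 cells co-treated with compound plus 50 nM dopamine (EC20) for 90 min at 37 deg C to detect potentiation. Beta-arrestin recruitment was read as enzyme-fragment luminescence after 1 h at ambient temperature. Full response was set by 57 uM dopamine.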
Numbers stand for hits; n = inactive; u = inconclusive; x = no result shown.

SMILES	D2 ag-1	D2 ag-2	D2 PAM-1	D2 antag	D2 PAM-2
COc1ccc([C@@H]2C[C@H]3[C@@H](CN2S(=O)(=O)c2ccccc2)C(=O)C[C@@H](c2ccccc2)N3S(=O)(=O)c2ccc(C)cc2)cc1	x	n	x	x	n
Cc1nc([N+](=O)[O-])c(Br)n1CC(=O)c1cccc([N+](=O)[O-])c1	n	n	n	n	n
Cc1cc(C)n2nc(SCc3nnc(-c4ccccc4Br)o3)nc2n1	n	n	44.5	n	n
O=C(NC1CC2CCCC(C1)N2Cc1ccc(F)cc1)c1ccc(F)cc1 (configuration not stated)	n	n	n	75	n
O=C(CSc1nc2ccccc2s1)N1CCOCC1	n	n	n	n	n
CCc1ccc(S(=O)(=O)c2nnn3c2nc(N2CCOCC2)c2ccccc23)cc1	n	n	32	n	n
O=C(CCCN1C(=O)c2cccnc2C1=O)Nc1ccccc1F	n	n	n	n	n
CCOC(=O)C1CCN(C(=O)Cc2c(F)cccc2Cl)CC1	n	n	n	31	n
Cc1onc(-c2ccccc2)c1C(=O)Nc1nnc(COc2ccc(Cl)cc2)s1	n	n	x	39	u
COc1ccc(NC(=O)CN(c2ccccc2F)S(=O)(=O)c2ccc(C)cc2)cc1	n	n	n	n	n
N#Cc1c(SCc2ccccc2)sc(C(=O)c2ccccc2)c1N	n	n	n	65.0	n
COc1ccc(N=Cc2c(O)n(-c3cccc(C)n3)c(=O)c3ccccc23)cc1	n	n	n	32.0	n
CC(C)Cn1nc(C(=O)Nc2nnc(C3CC3)s2)c2ccccc2c1=O	n	n	n	n	n
CNC(=S)N1CCC(c2nc3ccccc3s2)CC1	n	n	n	68.3	n
CCCC(=O)N(Cc1cc2cc(OC)ccc2[nH]c1=O)c1ccccc1OC	x	n	x	x	n
Cc1ccc(CNC(=O)CCC(=O)n2ncc3cc(C)ccc32)cc1	n	n	n	46.5	n
CC(C)(C)c1ccc(OCC(=O)NNC(=O)C2CCCO2)cc1 (configuration not stated)	n	n	n	n	n
COCCCNc1nc(N)c([N+](=O)[O-])c(NC2CCCCC2)n1	n	n	n	30.4	n
COC(=O)C(C)(C)c1cccnc1C#N	x	n	x	x	n
CC(=O)Nc1ccc(SCCN2CC[C@@H](O)CCC2=O)cc1	n	n	n	n	n
CCOC(=O)c1ccc2c(c1)N(CC(=O)N1CCCCC1)C(=O)C(C)(C)O2	n	n	n	n	n
Cc1cc(OCC(=O)NCCN2CCOCC2)c2c(C)c(C)c(=O)oc2c1	n	n	33.3	n	n
c1ccc(-c2nc(NCc3ccco3)c3oc4ccccc4c3n2)cc1	n	n	33	n	n
Cn1c(CN2CCCC2)c(C#N)c2ccccc21	n	n	n	82.8	n
CCc1cccc(NC(=O)CCc2nc3cccnc3n2-c2ccccc2)c1	n	x	n	x	x
SMILES	D2 ag-1	D2 ag-2	D2 PAM-1	D2 antag	D2 PAM-2
CC1(C)CC(=O)c2sc(NS(=O)(=O)c3ccc([N+](=O)[O-])cc3)nc2C1	n	n	n	n	53.7
COc1ccc(N2CCN(C(=O)Nc3ccc(S(=O)(=O)N(C)C)cc3)CC2)cc1	n	n	n	41.1	n
O=C(NNc1ccccc1[N+](=O)[O-])Nc1cccc(Cl)c1	n	n	n	n	n
COc1cc(/C=C2\CCC(C3CCCC3)C2=O)ccc1OC(C)C (configuration not stated)	n	n	n	n	n
COc1ccc(C(=O)Nc2ccc(O)c3ccccc23)cc1OC	x	u	x	x	82
CCOC(=O)C1CCCN(C/C=C/c2ccccc2)C1 (configuration not stated)	n	n	n	30.5	n
CSCCC(NC(=O)OC(C)(C)C)C(=O)Oc1ccc2c(=O)c(-c3ccc4c(c3)OCCO4)coc2c1 (configuration not stated)	n	n	n	33	n
CCN1CCN(S(=O)(=O)c2ccc(Cl)c(C(=O)NC3CCCC3)c2)CC1	n	n	n	46.6	n
CCSc1nnc2ccc(-c3ccco3)nn12	n	n	37	n	n
O=C(C(=O)N1CCN(Cc2ccc3c(c2)OCO3)CC1)c1c[nH]c2ccccc12	n	n	n	n	n
COc1cc(Cl)c(C)cc1NC(=O)CSCc1nc(-c2ccc(OC)c(OC)c2)no1	n	x	n	x	x
COc1cc(C(C(=O)NC2CCCC2)N(C(=O)c2snc(C(N)=O)c2N)C2CCCC2)cc(OC)c1OC (configuration not stated)	n	n	n	31.6	n
O=C(CCc1nnc2n(Cc3ccc(F)cc3)c(=O)c3ccccc3n12)NCCN1CCOCC1	n	n	n	n	n
CC[C@@H](C(=O)[C@@H](C)[C@@H](O)[C@H](C)[C@@H]1O[C@@H]([C@@H](CC)C(=O)O)CC[C@@H]1C)[C@H]1O[C@]2(C=C[C@@H](O)[C@]3(CC[C@@](C)([C@H]4CC[C@](O)(CC)[C@H](C)O4)O3)O2)[C@H](C)C[C@@H]1C	x	n	x	x	64.4
CCC(C(=O)Nc1ccc(C(=O)OC)cc1)n1c(=O)c(-c2ccccc2NC(C)=O)nc2ccccc21 (configuration not stated)	n	x	n	x	x
CCCOc1ccc(N)cc1N	n	n	n	n	65.8
CCOC(=O)N1CCC(NC(=O)C(Cc2ccccc2)NC(=O)c2ccco2)CC1 (configuration not stated)	n	n	x	n	n
OC(c1cc(Cl)cc(Cl)c1)c1ncc(-c2cccc(F)c2)[nH]1 (configuration not stated)	x	n	x	x	n
Cc1ccc(OCCn2c(-c3ccc(Br)cc3)nc3ccccc3c2=O)cc1C	n	x	n	x	x
CCCc1nc2ccc(NC(=O)c3ccco3)cc2c(=O)n1Cc1ccc(Cl)cc1	n	n	45	n	n
OC(CNCc1ccccc1)Cn1ccc2ccccc21 (configuration not stated)	n	n	n	n	n
O=c1c(Cc2ccc(F)cc2)c(O)ccn1Cc1ccc(Cl)cc1Cl	n	n	n	44	n
Cc1cccc(CS(=O)(=O)Cc2ccc(C(=O)NCc3cccnc3)o2)c1	n	n	x	33.4	n
CCOC(=O)c1ccc(NC(=O)Cn2cc(C(=O)C3CC3)c3ccccc32)cc1	n	x	n	x	x
CCN1C(=O)CSc2ccc(C(=O)NCc3ccccc3OC)cc21	n	n	34	n	n
COCCCNC(=O)CN(c1cc(Cl)ccc1OC)S(=O)(=O)c1ccc(C)c([N+](=O)[O-])c1	n	n	n	n	n
CCOc1cc2[nH]c(=O)n(Cc3ccc(C(=O)N4CCN(c5ccccc5)CC4)cc3)c(=O)c2cc1OCC	n	x	n	x	x
COc1cc(NC(=O)C(NC(=O)C2CCC(C)CC2)C(C)C)cc(OC)c1OC (configuration not stated)	n	x	n	x	x
COc1ccc(NC(=O)CSc2nnnn2C2CC3C=CC2C3)cc1 (configuration not stated)	n	n	n	n	n
